Measured values taken from PubChem BioAssay AID1159580 (chemical genetic matrix, 2015).
The whole screen tested about 5,500 compounds, of which about 2,000 (36%) were called active. Inconclusive results (about 18%) are left out. Cut-off read from the data, not from the text of the source: active = normalized growth mostly below about 0.91 (no sharp cut-off); inconclusive = no clear call, values can overlap the other calls; inactive = mostly above about 0.92. The list shows a part of the results.

Assay: chemical genetic growth profiling, strain panel (AID 1159580);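 note: tested at 20 µM; growth read once vehicle control cultures reached saturation at 30 °C; 1 = growth at the plate median or of vehicle wells; lower values mean less growth of the strain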
Details: growth OD
[1] = S. cerevisiae deletion strains, locus YAL013W, strain DEP1, active compounds read low
[2] = S. cerevisiae deletion strains, locus YBR229C, strain ROT2, active compounds read low
[3] = S. cerevisiae deletion strains, locus YDL101C, strain DUN1, active compounds read low
[4] = S. cerevisiae deletion strains, locus YDR150W, strain NUM1, active compounds read low
[5] = S. cerevisiae deletion strains, locus YEL061C, strain CIN8, active compounds read low
[6] = S. cerevisiae deletion strains, locus YGR078C, strain PAC10, active compounds read low
[7] = S. cerevisiae deletion strains, locus YHR030C, strain SLT2, active compounds read low
[8] = S. cerevisiae deletion strains, locus YHR087W, strain rtc3, active compounds read low
[9] = S. cerevisiae deletion strains, locus YJR043C, strain POL32, active compounds read low
[10] = S. cerevisiae deletion strains, locus YJR075W, strain HOC1, active compounds read low
[11] = S. cerevisiae deletion strains, locus YKL190W, strain CNB1, active compounds read low
[12] = S. cerevisiae deletion strains, locus YLR039C, strain RIC1, active compounds read low
[13] = S. cerevisiae deletion strains, locus YLR058C, strain SHM2 (second series), active compounds read low
[14] = S. cerevisiae deletion strains, locus YLR085C, strain ARP6, active compounds read low
[15] = S. cerevisiae deletion strains, locus YLR262C, strain YPT6, active compounds read low
[16] = S. cerevisiae deletion strains, locus YML094W, strain GIM5, active compounds read low
[17] = S. cerevisiae deletion strains, locus YMR219W, strain ESC1, active compounds read low
[18] = S. cerevisiae deletion strains, locus YMR263W, strain SAP30, active compounds read low
[19] = S. cerevisiae deletion strains, locus YNL153C, strain GIM3, active compounds read low
[20] = S. cerevisiae deletion strains, locus YNL298W, strain CLA4 (second series), active compounds read low
[21] = S. cerevisiae deletion strains, locus YNL322C, strain KRE1, active compounds read low
[22] = S. cerevisiae deletion strains, locus YNR030W, strain Alg12, active compounds read low
[23] = S. cerevisiae deletion strains, locus YPL055C, strain LGE1, active compounds read low
[24] = S. cerevisiae deletion strains, locus YPL241C, strain CIN2, active compounds read low
[25] = S. cerevisiae deletion strains, locus YPR135W, strain CTF4, active compounds read low
[26] = S. cerevisiae strains, strain wild type, active compounds read low

Measured: normalized growth

COc1cccc(C(=O)N/N=C(/C)c2ccccc2O)c1
active: [7] 0.466 | [11] 0.802 | [12] 0.618 | [14] 0.395 | [15] 0.625 | [16] 0.817 | S. cerevisiae deletion strains, locus YMR307W, strain GAS1, active compounds read low 0.537 | S. cerevisiae deletion strains, locus YNL128W, strain TEP1, active compounds read low 0.871 | [20] 0.805 | [22] 0.759 | [24] 0.791 | [25] 0.592 | [26] 0.777
inactive: [1] 0.975 | [2] 0.961 | S. cerevisiae deletion strains, locus YCL061C, strain MRC1, active compounds read low 0.915 | [3] 0.93 | [4] 0.92 | [5] 0.982 | [6] 0.955 | [8] 0.981 | [9] 0.958 | [10] 0.969 | [13] 0.994 | [17] 0.987 | [18] 0.969 | [19] 0.973 | [21] 0.985 | [23] 0.991

O=C(COC(=O)c1ccccc1C(=O)c1ccccc1)c1ccccc1
inactive: [1] 0.984 | [2] 0.988 | [3] 0.97 | [4] 0.969 | [5] 0.989 | [6] 0.98 | S. cerevisiae deletion strains, locus YGR229C, strain SMI1, active compounds read low 0.993 | [7] 0.861 | [8] 0.98 | [9] 0.979 | [10] 0.957 | [11] 0.998 | [12] 0.912 | [13] 0.984 | [14] 0.936 | [15] 0.933 | [16] 0.99 | [17] 0.978 | [18] 0.902 | [19] 0.99 | [20] 0.971 | [21] 0.989 | [22] 0.975 | [23] 0.979 | [24] 0.95 | [25] 0.868 | [26] 1
